Experimental data reported in PubChem BioAssay (EPA / NIEHS).
Results filed as inconclusive are left out. The source made the active and inactive calls. Rule for the calls, unless noted: active = hit-call score of the fitted dose curve at least 0.9, where 1 is the maximum; inactive = score below 0.9.

Assays:
[1] = CCTE_Harrill_HTTr_Apoptosis_MCF7: CCTE's 6-hour Apoptosis Assessment for the High-Throughput Transcriptomics (HTTr) Platform, in MCF-7 cells cultured in DMEM + 10% fetal bovine serum, Harrill Lab (AID 2284011)
In short: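 MCF-7 (DMEM + 10% FBS), 384-well; 8-pt dilution series, 6 h chemical exposure; caspase-3/7 activation via CellEvent Caspase 3/7 Green, HCI; bidirectional fit vs DMSO.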

[2] = CCTE_Harrill_HTTr_CellCount_MCF7: CCTE's Cell Proliferation Assessment for the High-Throughput Transcriptomics (HTTr) Platform, Harrill Lab (AID 2284012; active = hit-call score of the fitted dose curve at least 0.9, where 1 is the maximum;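 note: count of Hoechst-stained nuclei per well by high-content imaging in MCF-7 cells; cells exposed to compound for six hours; intended direction is loss of nuclei count meaning fewer cells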)
In short: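 Chemicals in eight-point dilution series are added to MCF-7 cells for six hours, nuclei are stained with Hoechst and imaged, and per-well nuclei counts are fitted in both directions relative to DMSO controls.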

[3] = CCTE_Deisenroth_DEVTOX-GLR_legacy_CellCount: (Legacy) Viability Assessment in CCTE's DevTox GLR-Endo Assay, Deisenroth Lab (AID 2284331); conditions: actives raise or lower the signal
In short: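 Seed RUES2-GLR 24 h; differentiate 48 h, dosing at 0 and 24 h; fix, stain nuclei; image 5 fields/well; count nuclei. Conc. 1 nM - 200 uM, single technical replicate, n=4 experiments; bidirectional fit vs 0.2% DMSO.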

[4] = tested on: SRY-box transcription factor 2 (SOX2) Protein Expression, Deisenroth Lab, SOX2 (gene 6657); test: CCTE_Deisenroth_DEVTOX-GLR_Endo_SOX2: CCTE's DevTox GLR-Endo Assay Evaluation of SRY-box transcription factor 2 (SOX2) Protein Expression, Deisenroth Lab (AID 2284412; active = hit-call score of the fitted dose curve at least 0.9, where 1 is the maximum)
In short: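 RUES2-GLR human pluripotent cells were seeded 24 h, then differentiated 48 h with two chemical exposures 24 h apart. Cells were fixed, nuclei stained and imaged by high-content microscopy. Endpoint is %SOX2+ cells over cell count, minus 0.2% DMSO control; 10-point series 1 nM–200 uM.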

[5] = tested on: SRY-box transcription factor 17 (SOX17) Protein Expression, Deisenroth Lab, SOX17 (gene 64321); test: CCTE_Deisenroth_DEVTOX-GLR_Endo_SOX17: CCTE's DevTox GLR-Endo Assay Evaluation of SRY-box transcription factor 17 (SOX17) Protein Expression, Deisenroth Lab (AID 2284413)
In short: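 Seed RUES2-GLR cells 24 h; start endoderm differentiation; dose at 0 and 24 h (1 nM - 200 uM, 10 points); fix at 48 h, stain nuclei, image 5 fields/well; compute SOX17+/total cells vs 0.2% DMSO.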

[6] = tested on: Brachyury (BRA) Protein Expression, TBXT (gene 6862); test: CCTE_Deisenroth_DEVTOX-GLR_Endo_BRA: CCTE's DevTox GLR-Endo Assay Evaluation of Brachyury (BRA) Protein Expression, Deisenroth Lab (AID 2284417)
In short: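 Percent BRA+ (mesoderm) RUES2-GLR cells after 48 h differentiation with two exposures, 1 nM - 200 uM; 0.2% DMSO control subtracted.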

[7] = CCTE_Deisenroth_DEVTOX-GLR_Endo_CellCount: Viability Assessment in CCTE's DevTox GLR-Endo Assay, Deisenroth Lab (AID 2284420)
In short: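 Human pluripotent RUES2-GLR line; 24 h pre-seed; 48 h endoderm-directed differentiation; 2 doses, q24h; 10 conc., 1 nM - 200 uM; fix + nuclear dye; 5 fields/well imaged; readout = nuclei count, % change vs 0.2% DMSO; n=4.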

[8] = CCTE_Deisenroth_DEVTOX-GLR_Pluri_CellCount: Viability Assessment in CCTE's DevTox GLR-Pluri Assay Evaluation of Total Cell Counts, Deisenroth Lab (AID 2284430)
In short: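 RUES2-GLR human pluripotent cells, seeded 24 h, then differentiated 48 h with two chemical exposures 24 h apart; 10-point series 1 nM - 200 uM. Fixed, nuclear-stained, imaged (5 fields/well); nuclei count as % change vs 0.2% DMSO.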

[9] = CCTE_Shafer_MEA_dev_firing_rate_mean: CCTE's Neural Network Formation Assay for Mean Firing Rate, Shafer Lab (AID 2284031);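 for AC50: curve fitted for loss of firing so AC50 reflects decreased mean firing rate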
In short: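 Rat primary cortical neurons were seeded on multielectrode arrays and treated from plating through day 12, with redosing at each feed. Spontaneous spiking was recorded four times; mean firing rate AUC was fitted downward against DMSO.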

[10] = CCTE_Shafer_MEA_dev_per_burst_spike_percent: CCTE's Neural Network Formation Assay for Percent of Spikes in a Burst, Shafer Lab (AID 2284032);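 for AC50: fitted as a decrease in burst spike percentage below DMSO baseline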
In short: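 Rat primary cortical neurons on 16-electrode MEA wells, dosed from plating day 0 for 12 days with renewal on DIV 5 and 9; spikes-in-bursts percentage averaged over bursting electrodes, collapsed as AUC across days 5, 7, 9, 12; loss direction versus DMSO.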

[11] = CCTE_Shafer_MEA_dev_active_electrodes_number: CCTE's Neural Network Formation Assay for Number of Active Electrodes, Shafer Lab (AID 2284040; active = hit-call score of the fitted dose curve at least 0.9, where 1 is the maximum;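 for AC50: potency for loss of active electrodes versus DMSO so lower counts are hits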)
In short: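 Primary rat cortical neurons on 16-electrode MEA wells, exposed from day 0 through day 12 with compound renewed at DIV 5 and 9 feeds. Active electrodes (mean firing ≥5 spikes/min) counted at DIV 5, 7, 9, 12; trapezoidal AUC across days, loss-of-signal versus DMSO.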

[12] = CCTE_Shafer_MEA_dev_inter_network_spike_interval_mean: CCTE's Neural Network Formation Assay for Mean Inter-network Spike Interval, Shafer Lab (AID 2284047);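 for AC50: potency for a decrease in mean inter-network spike interval below DMSO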
In short: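 Compound was given at plating to primary rat cortical neurons and renewed with full medium changes on DIV 5 and 9. Extracellular activity was recorded on days 5, 7, 9, 12; AUC values were fitted for loss relative to DMSO control.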

[13] = tested on: SRY-box transcription factor 17 (SOX17) Protein Expression, Deisenroth Lab, SOX17 (gene 64321); test: CCTE_Deisenroth_DEVTOX-GLR_Pluri_SOX17: CCTE's DevTox GLR-Pluri Assay Evaluation of SRY-box transcription factor 17 (SOX17) Protein Expression, Deisenroth Lab (AID 2284427; active = hit-call score of the fitted dose curve at least 0.9, where 1 is the maximum)
In short: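 Human RUES2-GLR pluripotent line; 24 h seeding, 48 h defined-media differentiation, 2 doses q24h, 10 conc 1 nM - 200 uM. Fix, nuclear stain, image 5 fields/well. Endpoint = %SOX17+ minus 0.2% DMSO; n=4.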

[14] = tested on: Brachyury (BRA) Protein Expression, Deisenroth Lab, TBXT (gene 6862); test: CCTE_Deisenroth_DEVTOX-GLR_Pluri_BRA: CCTE's DevTox GLR-Pluri Assay Evaluation of Brachyury (BRA) Protein Expression, Deisenroth Lab (AID 2284429; active = hit-call score of the fitted dose curve at least 0.9, where 1 is the maximum)
In short: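 An inducible fluorescent BRA reporter in RUES2-GLR cells tracks mesoderm differentiation. Compounds (10 concentrations, 1 nM - 200 uM) are dosed twice within a 48-h differentiation. The endpoint subtracts the 0.2% DMSO control from percent BRA+ cells.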

[15] = biological target: Thyroid hormone receptor alpha (Rattus norvegicus) + Thyroid hormone receptor beta (Rattus norvegicus) (UniProt P18113+P63059); test: TOX21_TR_LUC_GH3_Agonist_Followup: Tox21 GH3 Thyroid Hormone Receptor Agonism Luciferase Follow-Up Assay (AID 2283939; active = hit-call score of the fitted dose curve at least 0.9, where 1 is the maximum)
In short: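 Rat GH3 cells (1,500/well) in serum-free assay medium, treated with 15-point series, 92 uM to 5 nM final, for 24 h at 37C. Luciferase via ONE-Glo luminescence; gain of signal fitted against DMSO, T3 positive control.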

THRA (gene 7067) = THRA (gene 7067) (UniProt P10827); test: TOX21_TRA_COA_Agonist_Followup_ratio: Tox21 Thyroid Hormone Receptor alpha Agonism through Coactivator Recruitment Follow-Up Assay, Ratio (AID 2283948)
In short: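 Follow-up specificity assay in which TRα ligand-binding domain, expressed as a GST fusion, recruits a fluorescein-labelled SRC-2 peptide. Energy transfer from a terbium anti-GST antibody gives the acceptor/donor ratio, fitted upward relative to DMSO.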

THRB (gene 7068) = THRB (gene 7068) (UniProt P10828); test: TOX21_TRB_COA_Agonist_Followup_ratio: Tox21 Thyroid Hormone Receptor beta Agonism through Coactivator Recruitment Follow-Up Assay, Ratio (AID 2283963)
In short: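 Agonism is measured as coactivator recruitment in a purified-protein TR-FRET format, using GST-TRβ LBD at 5.0 nM, fluorescein-SRC-2 peptide at 200 nM and Tb-labeled anti-GST antibody at 2 nM. Values are 520:495 nm ratios relative to DMSO (0%) and T3 (100%).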

[16] = biological target: Retinoic acid receptor RXR-alpha (Homo sapiens) (UniProt P19793); test: TOX21_TR_RXR_BLA_Agonist_Followup_ratio: Tox21 Thyroid Hormone Receptor beta Retinoid X Receptor alpha (RXRa) Agonism Beta-lactamase (BLA) Follow-Up Assay, Ratio (AID 2283968; active = hit-call score of the fitted dose curve at least 0.9, where 1 is the maximum)
In short: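 HEK293T RXRa-bla, qHTS; cpd 11-pt conc. in triplicate, 16 h 37C/5% CO2; CCF4-AM 2 h RT; ratio 460:530 nm; agonist direction vs DMSO; 9-cis retinoic acid as positive control.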

[17] = TOX21_TR_RXR_BLA_Agonist_Followup_viability: Viability Assessment in the Tox21 Thyroid Hormone Receptor beta Retinoid X Receptor alpha (RXRa) Agonism Beta-lactamase (BLA) Follow-Up Assay (AID 2283970; active = hit-call score of the fitted dose curve at least 0.9, where 1 is the maximum)
In short: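 Cells: HEK293T RXRa-UAS-bla, 2,500/well; medium phenol red-free DMEM + 2% charcoal-stripped FBS; 16h, 37C/5% CO2; qHTS concentration series. Read: CellTiter-Glo luminescence (ATP); bidirectional fit, DMSO = baseline.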

Measured: AC50

Thyroid hormone receptor alpha (Rattus norvegicus) + Thyroid hormone receptor beta (Rattus norvegicus), sequence (P63059 whole entry, looked up): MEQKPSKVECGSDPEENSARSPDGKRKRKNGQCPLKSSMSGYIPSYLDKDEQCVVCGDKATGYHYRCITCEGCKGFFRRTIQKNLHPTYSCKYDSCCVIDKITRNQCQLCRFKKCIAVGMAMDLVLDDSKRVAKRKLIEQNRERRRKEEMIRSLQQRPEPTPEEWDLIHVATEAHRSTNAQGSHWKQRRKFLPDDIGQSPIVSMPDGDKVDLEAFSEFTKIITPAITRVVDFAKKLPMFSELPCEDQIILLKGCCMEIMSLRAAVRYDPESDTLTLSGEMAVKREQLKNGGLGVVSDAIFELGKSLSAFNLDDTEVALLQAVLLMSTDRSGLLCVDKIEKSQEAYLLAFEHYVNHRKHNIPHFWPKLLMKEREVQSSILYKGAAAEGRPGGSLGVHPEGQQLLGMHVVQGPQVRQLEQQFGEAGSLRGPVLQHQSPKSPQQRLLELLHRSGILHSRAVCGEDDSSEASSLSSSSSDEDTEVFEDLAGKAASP
Thyroid hormone receptor alpha (Rattus norvegicus) + Thyroid hormone receptor beta (Rattus norvegicus), sequence (P18113 whole entry, looked up): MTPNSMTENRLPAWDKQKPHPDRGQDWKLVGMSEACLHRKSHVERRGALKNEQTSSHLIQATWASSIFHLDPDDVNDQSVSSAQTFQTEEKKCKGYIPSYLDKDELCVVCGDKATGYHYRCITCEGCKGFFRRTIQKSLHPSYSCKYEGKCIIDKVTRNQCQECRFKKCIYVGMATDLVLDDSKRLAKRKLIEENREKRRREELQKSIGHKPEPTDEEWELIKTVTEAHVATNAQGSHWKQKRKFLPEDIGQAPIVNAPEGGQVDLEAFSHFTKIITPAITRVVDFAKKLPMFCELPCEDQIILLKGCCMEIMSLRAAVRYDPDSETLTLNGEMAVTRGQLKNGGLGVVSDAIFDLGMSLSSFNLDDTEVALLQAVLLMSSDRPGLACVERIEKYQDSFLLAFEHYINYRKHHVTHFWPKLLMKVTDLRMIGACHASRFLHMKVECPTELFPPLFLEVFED
Retinoic acid receptor RXR-alpha (Homo sapiens), sequence (P19793 whole entry, looked up): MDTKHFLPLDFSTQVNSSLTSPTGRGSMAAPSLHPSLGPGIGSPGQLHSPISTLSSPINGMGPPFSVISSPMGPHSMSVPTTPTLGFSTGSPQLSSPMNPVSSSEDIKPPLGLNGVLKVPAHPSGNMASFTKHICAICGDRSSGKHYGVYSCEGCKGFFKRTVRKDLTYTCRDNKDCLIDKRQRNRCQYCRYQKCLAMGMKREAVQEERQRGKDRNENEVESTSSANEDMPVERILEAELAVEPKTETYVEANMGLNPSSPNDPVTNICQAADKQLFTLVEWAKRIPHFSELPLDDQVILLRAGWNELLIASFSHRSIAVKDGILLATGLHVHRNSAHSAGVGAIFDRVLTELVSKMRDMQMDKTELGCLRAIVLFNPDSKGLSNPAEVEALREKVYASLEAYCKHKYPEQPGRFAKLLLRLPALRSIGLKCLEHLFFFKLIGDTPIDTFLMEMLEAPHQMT
THRA (gene 7067), sequence (P10827 whole entry, looked up, the tested form may be a part): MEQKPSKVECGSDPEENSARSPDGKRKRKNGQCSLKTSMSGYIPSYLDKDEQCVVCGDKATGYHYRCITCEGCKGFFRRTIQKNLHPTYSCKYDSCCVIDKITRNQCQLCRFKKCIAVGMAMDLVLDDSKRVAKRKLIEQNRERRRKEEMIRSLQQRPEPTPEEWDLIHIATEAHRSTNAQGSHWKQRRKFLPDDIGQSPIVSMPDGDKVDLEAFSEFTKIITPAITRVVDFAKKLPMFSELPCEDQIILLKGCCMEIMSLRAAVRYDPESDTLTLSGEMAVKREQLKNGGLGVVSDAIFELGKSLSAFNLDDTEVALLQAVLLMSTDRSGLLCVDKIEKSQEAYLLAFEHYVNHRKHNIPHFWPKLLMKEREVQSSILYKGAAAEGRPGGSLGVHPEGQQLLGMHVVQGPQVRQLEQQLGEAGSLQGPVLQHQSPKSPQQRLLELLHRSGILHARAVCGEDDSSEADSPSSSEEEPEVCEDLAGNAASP
THRB (gene 7068), sequence (P10828 whole entry, looked up, the tested form may be a part): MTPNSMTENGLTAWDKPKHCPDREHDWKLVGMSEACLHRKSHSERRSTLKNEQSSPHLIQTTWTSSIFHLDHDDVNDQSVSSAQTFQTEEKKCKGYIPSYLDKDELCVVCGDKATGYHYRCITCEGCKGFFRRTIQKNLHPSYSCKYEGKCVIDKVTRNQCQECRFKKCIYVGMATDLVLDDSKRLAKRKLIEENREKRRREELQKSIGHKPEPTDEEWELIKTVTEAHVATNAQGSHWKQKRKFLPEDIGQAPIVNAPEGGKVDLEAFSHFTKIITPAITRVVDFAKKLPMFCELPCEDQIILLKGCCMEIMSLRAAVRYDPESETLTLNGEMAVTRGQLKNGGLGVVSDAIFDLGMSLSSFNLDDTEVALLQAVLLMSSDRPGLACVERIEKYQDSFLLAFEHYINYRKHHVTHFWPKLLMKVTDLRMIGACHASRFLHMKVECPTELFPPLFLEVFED

NNc1nncc2ccccc12
inactive: [1]

CC1(C)[C@@H](O[C@H]2O[C@H](C(=O)O)[C@@H](O)[C@H](O)[C@H]2O[C@@H]2O[C@H](C(=O)O)[C@@H](O)[C@H](O)[C@H]2O)CC[C@]2(C)[C@H]3C(=O)C=C4[C@@H]5C[C@@](C)(C(=O)O)CC[C@]5(C)CC[C@@]4(C)[C@]3(C)CC[C@@H]12
inactive: [2]

COc1cc2c(Nc3ccc(Br)cc3F)ncnc2cc1OCC1CCN(C)CC1
inactive: [8]
active: [3] 4.51 µM | [4] 8.62 µM | [5] 4.83 µM | [6] 6.72 µM | [7] 4.46 µM

Cc1c(O)cccc1C(=O)N[C@@H](CSc1ccccc1)[C@H](O)CN1C[C@H]2CCCC[C@H]2C[C@H]1C(=O)NC(C)(C)C
active: [9] 0.438 µM | [10] 1.43 µM | [11] 0.953 µM | [12] 1.09 µM

CNC(=O)c1cc(Oc2ccc(NC(=O)Nc3ccc(Cl)c(C(F)(F)F)c3)cc2)ccn1
active: [3] 1.11 µM | [4] 1.45 µM | [5] 0.604 µM | [6] 4.31 µM | [7] 1.08 µM | [13] 20.9 µM | [14] 1.3 µM | [8] 184 µM

CC1(C)S[C@@H]2[C@H](NC(=O)[C@H](N)c3ccc(O)cc3)C(=O)N2[C@H]1C(=O)O
inactive: [9] | [10] | [11] | [12]

Cc1nc2sccn2c(=O)c1CCN1CCC(=C(c2ccc(F)cc2)c2ccc(F)cc2)CC1
active: [3] 9.28 µM | [4] 20.4 µM | [5] 11 µM | [6] 17.7 µM | [7] 9.15 µM | [14] 24.1 µM | [8] 9.92 µM
inactive: [13]

COc1cc(C)c(/C=C/C(C)=C/C=C/C(C)=C/C(=O)O)c(C)c1C
active: [15] 0.767 µM | [16] 0.593 µM
inactive: THRA (gene 7067) | THRB (gene 7068) | [17]

Cc1c(N(C)CS(=O)(=O)O)c(=O)n(-c2ccccc2)n1C
inactive: [2]

Cc1cc(-n2c(=O)[nH]c(=O)n(C)c2=O)ccc1Oc1ccc(S(=O)(=O)C(F)(F)F)cc1
inactive: [15] | THRA (gene 7067) | THRB (gene 7068) | [16] | [17]

COc1ccc(Cl)cc1C(=O)NCCc1ccc(S(=O)(=O)NC(=O)NC2CCCCC2)cc1
inactive: [1]
